High-throughput results deposited in PubChem BioAssay by National Center for Advancing Translational Sciences (NCATS).
The list is not random: actives were taken first. Their share in the collection is about 4.8%.
D3 antag: D3 dopamine receptor (human) antagonism; P35462; D3R cells, DiscoveRx beta-arrestin luminescence, antagonist mode; hits give low values; max response, negative = inhibition, %; 360,000 compounds, 2.5% hits; in the data active means max response below about -50%; inconclusive means no clear call, values can overlap the other calls
Target sequence (P35462 whole entry, looked up): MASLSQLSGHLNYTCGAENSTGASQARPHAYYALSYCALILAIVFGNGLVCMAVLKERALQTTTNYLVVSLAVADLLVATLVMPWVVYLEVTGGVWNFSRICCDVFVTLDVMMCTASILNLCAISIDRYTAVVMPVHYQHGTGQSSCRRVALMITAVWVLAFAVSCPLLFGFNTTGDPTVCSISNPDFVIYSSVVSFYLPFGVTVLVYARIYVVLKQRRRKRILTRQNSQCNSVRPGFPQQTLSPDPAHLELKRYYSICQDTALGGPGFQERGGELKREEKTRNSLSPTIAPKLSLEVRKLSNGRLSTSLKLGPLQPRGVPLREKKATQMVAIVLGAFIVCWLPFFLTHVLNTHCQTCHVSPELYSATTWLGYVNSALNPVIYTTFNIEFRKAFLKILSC
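Cells expressing the human receptor were seeded at 1500 cells/well, incubated overnight at 37 degrees C in 5% CO2, then exposed to library compounds with dopamine controls for 90 minutes at 37 degrees C before luminescent detection.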
HepG2 tox: counter-screen for TGF-b inhibitors: cytotoxicity in HepG2 cells. AID 588856. 410,000 compounds, 0.76% hits. HepG2 CAGA-GFP viability, ATP luminescence, 18 h. Potency, µM (series often up to 46.1 µM), actives largely listed as cytotoxic
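CellTiter-Glo luminescence gave cytotoxicity after 18 hours at 37 degrees C. The cells were HepG2 CAGA-GFP in 1% FBS DMEM, stimulated with 500 pg/mL TGF-beta after compound addition. %Activity was normalised to no-cell wells (complete cell-killing) and DMSO (no toxicity), and curves were fitted and classified.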
DRD3 agonist: D3 dopamine receptor (human) agonism. 410,000 compounds, 0.58% hits. max activation, %. P35462. AID 652048. D3R DiscoveRx beta-arrestin cells, luminescence, 90 min; in the data active means max activation above about 30%
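Agonist mode: compounds and dopamine controls were applied to plated cells for 90 min at 37 degrees C after an overnight attachment at 1500 cells/well. Luminescent read-out followed 30 - 60 minutes at room temperature with DiscoveRx detection reagent.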
ATXN viability: reduces viability in counter-screen for ATXN expression inhibitors | S2 cells (HEK-293 line with an ATXN2-luciferase reporter) viability, CellTiter-Fluor protease fluorescence, 24 h | Potency, µM (titrated, usually from 56.7 µM), usual class: cytotoxic | 400,000 compounds, 0.49% hits | AID 651635; further: nearly all actives have a fitted effect of over 40% in size
ATXN2 expr inh: inhibitors of ATXN2 expression; HEK-293 ATXN2-luciferase reporter, luminescence, 24 h; Potency, µM (titrated, usually from 57 µM), most hits filed as inhibitors; 360,000 compounds, 0.72% hits; further: nearly all actives have a fitted effect of over 55% in size
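ATXN2-luciferase reporter cells (luciferase flanked by upstream and downstream ATXN2 gene portions) were treated 24 h at 37 °C with compounds at up to 57 uM. SteadyGlo luminescence gave expression; GF-AFC fluorescence gave viability.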
TGFb inhibitor: TGF-b pathway inhibition | HepG2 CAGA-GFP TGF-b/SMAD3 reporter, GFP fluorescence, 18 h; TGF-beta stimulated, 500 pg/mL final | Potency, µM (titrated, usually from 46.1 µM), hits mostly inhibitors | 410,000 compounds, 1.2% hits; further: nearly all actives have a fitted effect of over 65% in size
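Using HEPG2 CAGA-GFP reporter cells at 1000 cells/well, we pinned test compounds, stimulated with recombinant TGF-beta (500 pg/mL final) and measured total well GFP after 18 h.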
Hits are given with their value; – = inactive; ? = inconclusive; · = no result given; ! = not active in a repeat. Unless noted, the call rests on the fitted dose curve; in most records, active means well fitted curve in the direction sought with a large enough effect; inconclusive means small, poorly fitted or top-dose-only effect, or another doubt; inactive means no such curve, though single readings can be large; an effect the other way counts as inactive or inconclusive.

SMILES	D3 antag	HepG2 tox	DRD3 agonist	ATXN viability	ATXN2 expr inh	TGFb inhibitor
COc1ccc(OC)c(NC(=O)CCN2CCN(c3ccccc3)CC2)c1	-53	–	30	–	–	–
CC(C)c1ccc(NC(=O)Nc2nc(C(N)C(C)C)cs2)cc1 (configuration not stated)	-54	–	43	?	?	?
COc1ccc(Br)cc1CN1CCN(C(=O)c2ccco2)CC1	-61	–	–	–	–	–
CCn1cc(Cl)c(C(=O)N2N=C(c3ccc4ccccc4c3)CC2c2ccccc2O)n1 (configuration not stated)	–	–	–	?	18µM	7.1µM
CCCCCCCCCCCCCCCC[n+]1cccc(C(=O)N(CC)CC)c1	-74!	13µM!	–	32µM	32µM!	?
COC(=O)c1ccc(Oc2cc(C)nc(NCc3ccccc3)n2)cc1	–	–	–	–	–	–
O=C1c2cccc(NCCNCCO)c2C(=O)c2cccc(NCCNCCO)c21	–	–	–	18µM	4.5µM	?
COc1ccc(OC)c2sc(NC(=O)CCSc3ccccc3)nc12	–	–	–	–	–	–
CSc1ncc(CN2CCc3c([nH]c4ccccc34)C2c2cccc(O)c2)cn1 (configuration not stated)	–	–	–	–	–	11.2µM
COc1ccc(NC(=O)CSc2oc(-c3cccs3)nc2S(=O)(=O)c2ccccc2)c(OC)c1	·	–	59	–	–	–
CCCCCCN1N=C(C)C(C(=O)c2ccc(Cl)cc2)C1=O (configuration not stated)	-83	–	–	?	?	–
O=C(CSc1nc2c(c(=O)[nH]1)CCC2)Nc1ccccc1F	·	–	–	–	–	–
c1ccc(-c2onc(-c3ccco3)c2-c2ccc3[nH]ccc3c2)cc1	–	–	–	–	–	14µM
C=CCNS(=O)(=O)c1ccc(OCC(=O)OCC)cc1	-60.2	–	–	–	–	–
CS(=O)(=O)N1CCc2cc(-c3csc(NC(=O)Cc4cccs4)n3)ccc21	–	–	–	?	18µM	?
COc1ccc(N(C(=O)c2ccc(OC)c(OC)c2)S(=O)(=O)c2ccc(Cl)cc2)cc1	·	–	–	–	–	–
COc1cc2c(C(=O)N3CCN(c4cccc(C)c4)C(C)C3)cn(CC(C)C)c(=O)c2cc1OC (configuration not stated)	·	–	–	?	–	?
CC(C)c1ccc(NC(=O)c2cc(S(=O)(=O)NCCC3=CCCCC3)ccc2F)cc1	·	12.6µM	–	?	?	?
COc1cc(NC(=O)CN2C(=O)COc3ccc(S(=O)(=O)NC4CCCC4)cc32)cc(OC)c1	·	–	–	–	–	–
Cc1ccc2cc(/C=C/C(=O)c3ccco3)c(Cl)nc2c1	–	–	–	–	–	?
CC(O)(c1cccc(F)c1)c1nc(-c2csc3ccccc23)cs1 (configuration not stated)	–	–	–	?	–	13µM
NC(CCc1ccccc1)c1csc(NC(=O)NCCc2ccccc2)n1 (configuration not stated)	–	–	–	–	–	?
O=C(c1ccccc1)c1ccc(OCC(O)CNCc2ccc(F)cc2)cc1 (configuration not stated)	–	–	–	·	–	?
O=C(Cc1cccc(NC(=O)C2CCCN(C(=O)CCc3ccccc3)C2)c1)Nc1ccc(C(=O)N2CCCCC2)cc1 (configuration not stated)	-52	–	–	?	–	?
O=C(COC(=O)c1ccc([N+](=O)[O-])o1)NCCCc1ccccc1	-51.4	–	–	?	–	?
SMILES	D3 antag	HepG2 tox	DRD3 agonist	ATXN viability	ATXN2 expr inh	TGFb inhibitor
O=C(c1ccc([N+](=O)[O-])o1)N1CCc2ccccc2C1	?	–	–	–	·	?
Cc1cccc(C(=O)N2CCNC(=O)C2CC(=O)Nc2ccc(F)cc2)c1 (configuration not stated)	·	–	–	–	–	–
CC(C)C[C@H](NC(=O)c1nc[nH]c1C(=O)NCc1ccccc1)C(=O)OCc1ccccc1	-53	–	–	?	–	–
O=C1c2ccccc2-c2onc3c(N4CCN(CCO)CC4)cc(N4CCN(C(=O)c5ccco5)CC4)c1c23	–	17.8µM	–	·	?	12.6µM
Cc1cccc2c1NC(=O)/C2=C\C(=O)c1cccs1	–	–	–	–	?	10µM
CCOC(=O)[C@]12CCC=C1N(Cc1ccc3c(c1)OCO3)C(=O)[C@H](CC(=O)NCCCCc1ccccc1)C2	–	·	–	?	?	·
C=CCn1cc(C(=O)NCCOC)c(=O)c2cc(S(=O)(=O)N3CCCCCC3)ccc21	–	10µM	–	–	·	?
O=C(CN1CCN(C2CCCCC2)CC1)c1c[nH]c2ccccc12	-69	–	–	–	–	–
Cc1ccc(S(=O)(=O)Nc2ccc(Cl)cc2)cc1NC(=O)c1cc2c(s1)CCCC2	–	–	–	?	–	13µM
O=C(O)c1ccc(NCc2cccnc2)c([N+](=O)[O-])c1	-82.6	–	–	?	·	–
CSc1ccc(CN2CCC(C)(Oc3ccc(CC#N)cc3)C2)cc1 (configuration not stated)	–	–	–	–	–	–
CCCCC[n+]1ccn(C2=C([O-])c3ccccc3C(=O)/C2=N\S(=O)(=O)c2ccc(Cl)cc2)c1	?	3.5µM	–	–	–	3.2µM
O=C(CCCCn1c(=O)c2ccccc2n(CC(=O)NC2CCCC2)c1=O)NC1CCCC1	–	–	–	–	–	–
CC(=O)c1cccc(OCc2cc(C(=O)NC3CCN(Cc4ccccc4)CC3)no2)c1	?	–	–	–	?	–
CCOc1ccc2nc(N(Cc3cccnc3)C(=O)c3ccco3)sc2c1	·	–	–	·	·	–
O=C(N/N=C/c1c(O)ccc2ccccc12)c1cccnc1	–	–	–	?	?	–
C#Cc1cccc(Nc2ncnc3cc(OCCOC)c(OCCO)cc23)c1	·	·	·	·	–	·
CCc1ccc2oc(C(=O)Nc3cc(C)ccc3C)cc(=O)c2c1	·	–	–	–	–	–
Oc1cc(-c2nc(-c3ccccc3)[nH]c2-c2ccncc2)ccc1Cl	·	·	·	·	–	·
COc1ccc(CCNC(=O)Cn2nnc(-c3cccc(C(F)(F)F)c3)n2)cc1OC	·	–	–	–	–	–
COc1ccc(-c2nnc3ccc(SC)nn23)cc1	-86	–	–	?	–	–
OC(c1cccc(CN2CCCCC2)c1)c1ncc(-c2cccc3ccccc23)[nH]1 (configuration not stated)	-54	–	–	–	–	–
